Screen size: about 200,000 compounds; about 65 (0.03%) were called active.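 How the source made its calls: active means activation of at least 50% relative to the plate's high and low controls in the primary single-dose screen; inactive means activation below 50%.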 The full list was thinned out, with actives kept by preference.
Experiment: compounds producing H2O2 with reducing agent – biochemical, NIH compound library profiling, artefact control for MLSCN library redox annotation, primary screen (AID 878);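 further: compound incubated with DTT at 0.8 mM final as the reducing agent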
Details: DTT-dependent redox cycling H2O2, phenol red/HRP absorbance; at 10 µM; stronger effect = higher value; 100% = 100 µM peroxide control, 0% = buffer

activation, inactive:
Cc1ccc(-c2cc(=O)c3ccc(Cl)cc3[nH]2)cc1 -1.26%
Cc1cc(C)cc(NC(=O)N2CCCCCCC2)c1 -0.28%
CN(C)c1ccc(-n2cccc2/C=N/n2cnnc2)cc1 -0.65%
Cc1cc(NC(=O)CN2C(=O)NC(CCc3ccccc3)C2=O)no1 (configuration not stated) -0.88%
COc1ccc(C2=NN(c3ccccc3)C(c3cccs3)C2)cc1 (configuration not stated) 0.96%
COc1cc(NC(=S)NCc2ccco2)c(OC)cc1Cl -0.01%
CCc1nnc(NC(=O)C2CC(=O)N(c3ccc4c(c3)OCCO4)C2)s1 (configuration not stated) 0.21%
O=C(Nc1cccc(C(F)(F)F)c1)c1ccc(N2CCNCC2)c([N+](=O)[O-])c1 2.54%
Cc1cc(NC(=O)CSCc2ccccc2C)no1 -0.39%
CCN(CC)C(=O)c1sc2nc(-c3ccccc3)ccc2c1N 0.13%
O=C(C1=C[C@H](C2CC2)C[C@H](OCc2ccc(CO)cc2)O1)N1CCN(Cc2ccccc2)CC1 0.58%
COc1ccc(NC(=O)c2cc3nc(-c4ccccc4)cc(C)n3n2)cc1OC -0.08%
CCCCNC(=O)CCn1c(=O)c2ccccc2n(Cc2cc(C)ccc2C)c1=O 0.21%
COC(=O)c1c(NC(=O)CN2CCN(S(=O)(=O)c3ccccc3[N+](=O)[O-])CC2)sc2c1CCC(C)C2 (configuration not stated) 0.62%
COc1ccccc1C(=O)Nc1ccc(OCc2nnc3c4ccccc4c(C)nn23)cc1 -0.13%
O=C(N/N=C/c1ccco1)c1ccc(C(=O)N/N=C/c2ccco2)o1 -0.77%
CC(=O)N1Cc2ccccc2CC1C(=O)O (configuration not stated) 0.61%
CCCCN=C1C([N+](=O)[O-])=CC=C2C1=NC1(CCCCC1)N2O 0.33%
Cc1nc(NC(=O)C2CCCCC2)sc1C 1.88%
CCOCCCNC(=O)C(=O)NCCCOCC -0.48%
COc1ccc(CCNC(=O)/C(C#N)=C2\N=C(NC(=O)c3cccs3)c3ccccc32)cc1 0.35%
CCOC(=O)C1CCN(S(=O)(=O)c2cc(F)ccc2OC)CC1 -0.4%
O=C(CSc1nc2ccccc2[nH]1)Nc1nc(-c2ccccc2)c(-c2ccccc2)o1 0.41%
CCOCCCNC(=O)C(NC(=O)c1ccc(=O)[nH]c1)c1ccc(Cl)cc1 (configuration not stated) -3.26%
C/[N+]([O-])=C\c1ccc([N+](=O)[O-])o1 0.48%
CCC1CCCCN1C(=O)CSc1nc(C)cc(C)n1 (configuration not stated) -1.65%
CCOC(=O)C1(O)CC(C)=NN1C(=O)c1cccc(Br)c1 (configuration not stated) -0.77%
COc1ccc(/C=C(\C#N)C(=O)ONC2=NCCCCC2)cc1 -1.95%
COCCn1c(C)cc(C(=O)COC(=O)/C=C/c2cccc(OC)c2)c1C 0.06%
CCN(CC(=O)NCc1cccs1)S(=O)(=O)c1ccc(NC(C)=O)cc1 -2.2%
CCOC(=O)Nc1ccc(S(=O)(=O)N(C)C(C)C)cc1 0.17%
Cc1ccc(C(=O)NC(C)c2ccccc2)cc1Br (configuration not stated) -0.27%
Cc1ccc(C)c(NC(=S)NNC(=S)Nc2ccc(C(C)C)cc2)c1 -1.35%
Cc1cccc(OC(=O)c2sc3ncn(C)c(=O)c3c2C)c1 0.69%
COc1cc(/C=C/C(=O)OCC(=O)NC(=O)NCc2ccccc2)ccc1OCC#N -0.39%
O=C(Nc1cccc(S(=O)(=O)N2CCCCC2)c1)c1ccc2c(c1)OCO2 -0.11%
CC(C)NC(=O)c1ccccc1S(=O)c1ccccc1C#N (configuration not stated) 0.13%
COc1ccc(/C=C/C(=O)c2ccc(NS(=O)(=O)c3ccc(C)cc3)cc2)cc1O 0.57%
Cc1ccc(CNC(=O)COc2ccc3c(c2)CCC3)cc1 -0.27%
C=CCn1c(COc2ccc(F)cc2)nnc1SCC(=O)Nc1cccc(S(N)(=O)=O)c1 -0.73%
CCC(O)C1CCN(Cc2cn(-c3ccc(OC)cc3)nc2-c2cccc(F)c2)CC1 (configuration not stated) -1.12%
CC1Cc2ccccc2N1S(=O)(=O)c1c(N)n(C)c(=O)n(C)c1=O (configuration not stated) -1.16%
COc1cc(CC(=O)N/N=C/c2ccccc2)c([N+](=O)[O-])cc1OC -0.77%
Cc1cc(C)cc(N(CC(=O)N2CC=C(c3ccccc3)CC2)S(=O)(=O)c2c(C)noc2C)c1 -1.64%
CCc1ccc(CN(C)C(=O)CCc2nnc(-c3ccc(-c4ccccc4)cc3)o2)nc1 -1.14%
C=CCn1nc(-c2ccccc2)c2c(C)onc2c1=O -0.48%
CC(C)Cn1c(N)c(C(=O)COC(=O)CN2C(=O)C3CC=CCC3C2=O)c(=O)n(C)c1=O (configuration not stated) -0.26%
O=C(N/N=C1\CCSC1)c1cc(Cl)ccc1O -0.43%
O=C(Oc1cccc(N2C(=O)C3C4c5ccccc5C(c5ccccc54)C3C2=O)c1)c1ccco1 (configuration not stated) 0.92%
COC(=O)c1ccccc1NS(=O)(=O)c1ccc2[nH]c(=O)[nH]c2c1 0.27%
COc1ccc(Cl)cc1-n1c(C)cc(C(=O)OCC(=O)N2CC(=O)Nc3ccccc32)c1C 0.04%
CN(C)/C=C(/C(=O)c1ccc(F)cc1)S(=O)(=O)c1ccc(F)cc1 -0.68%
CCOC(=O)C1=C(CN2CCCCCC2)NC(=O)NC1c1cccc([N+](=O)[O-])c1 (configuration not stated) -10.2%
Cc1noc(C)c1COc1ccc2ccc(=O)oc2c1 -0.19%
Cc1ccc(OCC(=O)Nc2cccc3c2CCCC3)cc1C 1.68%
CCN(CC)CCCNC(=O)Cn1cnc2sc(C)c(S(=O)(=O)N3CCN(c4ncccn4)CC3)c2c1=O -0.75%
O=C(NC(=S)Nc1ccc(NC(=O)c2cccs2)cc1)c1ccc([N+](=O)[O-])cc1 0.63%
Cc1cc(NC(=O)CSc2nc3c(cc2C#N)CCCCC3)no1 -0.92%
O=C(Nc1ccccc1)c1cc2ccccc2[nH]1 -0.39%
CCOc1cc(NC(=S)NCCCOC)c(OCC)cc1NC(=O)c1ccco1 -0.65%
CNc1ccc(SC#N)cc1 -1.28%
C=CCNC(=S)NNC(=O)COc1c(Cl)cc(Cl)cc1Cl 0.34%
CCN(CC)c1ccc([N+](=O)[O-])cc1C(=O)O 0.13%
Cc1ccc(S(=O)(=O)C2C(=O)NC3(C)CC2c2ccccc2O3)cc1 (configuration not stated) 0.78%
COC(=O)NNC1=CC(=O)CC(C)(C)C1 0.51%
CN(C)CCCO/N=C(\c1ccccc1)c1ccncc1 0.18%
CCOC(=O)c1c(N)nn(C(=O)c2ccccc2)c1-c1ccccc1 -2.05%
CCN1C(=O)/C(=c2\s/c(=C3\Sc4ccccc4N3C)c(=O)n2C)N(C)C1=S -0.11%
CCC(=O)/C(=C(/O)c1ccccc1)c1nc2ccccc2[nH]1 -0.31%
CCCOc1ccc(NC(=O)CC2C(=O)N(C)C(=S)N2Cc2ccc3c(c2)OCO3)cc1 (configuration not stated) -0.41%
COC(=O)c1c(C)[nH]c(C(=O)/C=C/c2ccc(Cl)cc2)c1C 0.44%
COc1ccc(OC)c(NC(=O)CN(Cc2ccc(Cl)cc2)S(C)(=O)=O)c1 -0.61%
Oc1ccc(/C=N/Nc2ccc(C(F)(F)F)cn2)cc1O -2.05%
COc1cc(CN2CCN(Cc3ccc(C)cc3)CC2)c([N+](=O)[O-])cc1OC -0.34%
CO/N=C/CC(=O)c1ccc(OC)cc1 -0.35%
Cc1ccccc1NC(=O)c1ccc(COc2ccc3c(C)cc(=O)oc3c2)cc1 0.57%
O=C(/C=C/Sc1ncn[nH]1)c1ccc(Cl)cc1 1.23%
Cc1nn(CC(=O)NCc2ccccn2)c(C)c1[N+](=O)[O-] 0.55%
COCCCn1c(SCC(=O)Nc2ccccc2)nnc1-c1ccncc1 0.72%
CSc1ccc(/C=N\NC(=O)CC(=O)NC(C)C)cc1 -0.35%
COC(=O)C1=C(C(=O)OC)C(c2cc([N+](=O)[O-])ccc2O)c2sc(=O)[nH]c2S1 (configuration not stated) 0.35%
CCOC(=O)c1c(C)[nH]c(=S)c(C#N)c1-c1ccccc1 -0.47%
CCCC1(C(=O)OCC)NC(c2ccc(N(C)C)cc2)C2C(=O)N(c3ccc4c(c3)OCCO4)C(=O)C21 (configuration not stated) 0.78%
Oc1cccc2ccc(/C=C/c3ccc(Br)s3)nc12 -0.18%
CCOC(=O)C1(Cc2ccccc2C(F)(F)F)CCN(C(=O)c2cc(C)n(C)n2)CC1 -0.12%
CCCCC(O)(CCCC)C(=O)NN(C(=O)CCl)c1ccccc1 0.06%
CCC(=O)N(Cc1cc2ccccc2[nH]c1=O)c1ccc(OC)cc1 -0.34%
O=C1c2cccc3c([N+](=O)[O-])ccc(c23)C(=O)N1CC1CCCO1 (configuration not stated) -0.67%
CC(C)(C)C(=O)N(Cc1ccccc1)c1ccccn1 -0.82%
COCCNC(=O)c1ccc(N2CCC3(CC2)OCCO3)c([N+](=O)[O-])c1 0.43%
FC(F)(F)c1cccc(Cc2noc(CN3CCC(N4CCCCC4)CC3)n2)c1 0.44%
Cc1ccc(-n2c(SCC(=O)N/N=C/C=C/c3ccccc3[N+](=O)[O-])nc3ccccc3c2=O)cc1 0.36%

Source: PubChem BioAssay AID878 (University of Pittsburgh Molecular Library Screening Center, 2007)
